Compound activity from PubChem BioAssay.
SARS PLpro yeast: qHTS of Yeast-based Assay for SARS-CoV PLP; S. cerevisiae expressing SARS-CoV PLpro, growth rescue; Potency, µM (highest dose often 32.9 µM), inactives show at the highest dose activity, positive = growth rescue, hits mostly activators; actives 0.19% (n = 330,000); calls by dose curve; also: 0% is about no effect; nearly all actives have a fitted effect of over 55% in size
RE007 growth inh: qHTS Assay for Inhibitors of the HIV-1 protein Vpr; S. pombe RE007 Vpr strain, BacTiter-Glo ATP luminescence, 24 h; Potency, µM (highest dose often 92.2 µM), inactives show at the top dose activity change, negative = less growth, usual class: inhibitors; actives 0.21% (n = 360,000); active = well fitted falling curve with a large enough effect; inconclusive = small, poorly fitted or top-dose-only effect; inactive = no such curve, though single readings can be large or run the other way; also: % is scaled to controls: 0 for no effect and ±100 for the full control effect; nearly all actives have a fitted effect of over 50% in size
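Fission yeast strain RE007, carrying one chromosomally integrated HIV-1 vpr copy, was seeded at OD 0.01 in PMG+AL medium with 23 nL pinned compound. After 24 h at 30 °C and 99% humidity, viability was read by BacTiter-Glo luminescence.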
LmPK inh: qHTS Assay for Inhibitors of Leishmania Mexicana Pyruvate Kinase (LmPK) | actives 0.37% (n = 290,000) | Q27686 | Potency, µM (titrated, usually from 57.5 µM), for the others: at the top dose activity change, negative = inhibition, usual class: inhibitors | purified LmPK, Kinase-Glo ATP luminescence, 1 h; also: % is scaled to controls: 0 for no effect and ±100 for the full control effect
Target sequence (Q27686 whole entry, looked up): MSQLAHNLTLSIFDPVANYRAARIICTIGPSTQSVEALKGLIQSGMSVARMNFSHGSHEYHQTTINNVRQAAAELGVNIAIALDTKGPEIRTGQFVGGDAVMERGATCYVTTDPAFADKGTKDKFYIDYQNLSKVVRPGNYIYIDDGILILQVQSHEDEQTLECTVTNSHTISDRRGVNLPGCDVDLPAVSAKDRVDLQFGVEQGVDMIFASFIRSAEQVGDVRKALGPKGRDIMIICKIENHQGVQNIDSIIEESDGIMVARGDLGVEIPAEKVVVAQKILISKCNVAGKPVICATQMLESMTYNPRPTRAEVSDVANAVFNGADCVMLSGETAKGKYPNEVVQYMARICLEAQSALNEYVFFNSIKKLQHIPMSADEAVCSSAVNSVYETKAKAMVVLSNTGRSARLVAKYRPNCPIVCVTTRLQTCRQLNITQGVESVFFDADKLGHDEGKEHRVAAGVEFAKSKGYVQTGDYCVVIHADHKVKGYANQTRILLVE
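qHTS format; LmPK 0.1 nM; substrates PEP 0.5 mM and ADP 0.1 mM. One-hour room-temperature incubation, then coupled luciferase luminescence; 0.5 nM enzyme wells mark activation.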
FBPA Giardia inh: qHTS Assay for Inhibitors of Fructose-1,6-bisphosphate Aldolase from Giardia Lamblia; Potency, µM (top dose mostly 59.6 µM), inactives show at the top dose activity, negative = inhibition, actives largely listed as inhibitors; purified Giardia FBPA; A8B2U2; actives 0.71% (n = 290,000); AID 2451, 2010; also: % is scaled to controls: 0 for no effect and ±100 for the full control effect; nearly all actives have a fitted effect of over 55% in size
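Giardia FBPA (40 nM reagent) was preincubated 10 min at RT with compound (up to 57.5 uM final), then substrate plus GAPDH/TPI/NAD/arsenate coupling system with diaphorase/resazurin was added; resorufin fluorescence (525/598 nm) was read after 20 min.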
Tb PYK inh: qHTS of Trypanosoma Brucei Inhibitors. Potency, µM (titrated, usually from 76.8 µM), inactives show at the top dose activity, negative = inhibition, hits mostly inhibitors. actives 0.12% (n = 410,000). pyruvate kinase (Trypanosoma brucei), Q57TT1. TbPYK enzyme, Kinase-Glo Plus ATP luminescence, 45 min; also: % is scaled to controls: 0 for no effect and ±100 for the full control effect; nearly all actives have a fitted effect of over 50% in size
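Assay buffer: 50 mM TEA pH 7.2, 100 mM KCl, 10 mM MgCl2, 0.05% BSA, 0.01% Tween-20. Pyruvate kinase from T. brucei plus substrate met compound, then ADP (130 uM final). Luminescence was read post 45 min RT.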
Starred values were filed as active, the others as inactive; [ ] = remark or other dose. This is a sample that favours compounds with a hit; in the whole collection about 1.1% have one here. Unless noted, calls follow the shape of the dose curve; as a rule, active = well fitted curve in the direction sought with a large enough effect; inconclusive = small, poorly fitted or top-dose-only effect, or another doubt; inactive = no such curve, though single readings can be large; an effect the other way counts as inactive or inconclusive. Potency is read from the fitted curve at half-maximal effect.

Results for Cc1cc(C)c(NC(=O)c2c[nH]c(=S)n2-c2ccc(F)cc2)c(C)c1 ?
SARS PLpro yeast: 0%; RE007 growth inh: 19%; LmPK inh: inconclusive; FBPA Giardia inh: 1%; Tb PYK inh: 7.9µM*

How did COc1cccc(NC(=O)Nc2cc(-c3cn4cccnc4n3)ccc2OC)c1 do in these assays?
Tb PYK inh: -3%

Results for CC(=O)NCc1c(Cl)cccc1-n1cccc1 ?
SARS PLpro yeast: 10µM*; RE007 growth inh: 10%; LmPK inh: 1%; FBPA Giardia inh: 6%; Tb PYK inh: 0%

Results for COc1ccc(-c2ccc(SCc3ccccn3)nn2)cc1OC ?
SARS PLpro yeast: -5%; RE007 growth inh: -9%; LmPK inh: 2%; FBPA Giardia inh: inconclusive; Tb PYK inh: 11%

Results for COc1ccc(NCc2cc3ccc(OC)cc3n(CC(=O)Nc3cccc(OC)c3)c2=O)cc1 ?
Tb PYK inh: 3%

What do the screens show for `C/C(=N/NC(=O)c1ccccn1)c1ccco1`?
SARS PLpro yeast: -9%; RE007 growth inh: -12%; LmPK inh: 14µM*; Tb PYK inh: inconclusive

How did C/C(=C\C(=S)Nc1ccccc1)Nc1cccc2ccccc12 do in these assays?
SARS PLpro yeast: -15%; RE007 growth inh: -26%; LmPK inh: -5%; FBPA Giardia inh: inconclusive; Tb PYK inh: -8%

Results for COc1ccc(Nc2nc(-c3sc(NC(C)=O)nc3C)cs2)cc1 ?
SARS PLpro yeast: 3.2µM*; LmPK inh: 3%; FBPA Giardia inh: -20%

What do the screens show for `O=C(Nc1ccc(Cl)cn1)c1ccccc1F`?
RE007 growth inh: -8%; LmPK inh: 22µM*; FBPA Giardia inh: 2%; Tb PYK inh: -7%

Results for COC(=O)c1ccc(CSC(=N)N)o1 ?
SARS PLpro yeast: -1%; RE007 growth inh: -1%; LmPK inh: -2%; FBPA Giardia inh: -4%; Tb PYK inh: 4%

What do the screens show for `COc1ccc(N2C(=O)/C(=C/C=C/c3ccccc3[N+](=O)[O-])C(=O)NC2=S)cc1`?
SARS PLpro yeast: 5%; RE007 growth inh: -8%; LmPK inh: -2%; FBPA Giardia inh: inconclusive; Tb PYK inh: 20µM*

How did CN(C)c1ccc(/C=C/C=C/c2sc3ccccc3[n+]2C)cc1 do in these assays?
SARS PLpro yeast: -1%; RE007 growth inh: inconclusive; LmPK inh: -26%; FBPA Giardia inh: -2%; Tb PYK inh: -29%

Results for Cc1ccc(N=c2ssnc2Cl)cc1 ?
SARS PLpro yeast: -45%; RE007 growth inh: -92%; LmPK inh: -16%; FBPA Giardia inh: inconclusive; Tb PYK inh: 28µM*

How did O=C(c1ccc(-c2nc3ccccc3s2)s1)N1CCOCC1 do in these assays?
SARS PLpro yeast: -4%; RE007 growth inh: inconclusive; LmPK inh: 14µM*; FBPA Giardia inh: 0%; Tb PYK inh: inconclusive

What do the screens show for `Cc1cccc(C(=O)OCC(=O)N2CCCC2=O)c1O`?
SARS PLpro yeast: -4%; RE007 growth inh: 2µM*; Tb PYK inh: -6%

What do the screens show for `O=C1C=CC(=O)c2c(O)c(Cl)c(Cl)c(O)c21`?
FBPA Giardia inh: 13µM*

How did O=S(=O)(c1ccc(Cl)c(NC(=S)Nc2cccc(O)c2)c1)N1CCOCC1 do in these assays?
SARS PLpro yeast: 9%; RE007 growth inh: 5%; LmPK inh: -2%; FBPA Giardia inh: -25%; Tb PYK inh: 5%

Results for CCOC(=O)CSc1nc2cc3c(cc2c(=O)n1CCCCCC(=O)NCc1ccc2c(c1)OCO2)OCO3 ?
Tb PYK inh: 0%

How did COc1ccc(COC(=O)C2=C(C)NC(=O)NC2c2cc(OC)ccc2OC)cc1 (stereo unspecified) do in these assays?
SARS PLpro yeast: -4%; RE007 growth inh: 9%; LmPK inh: 0%; FBPA Giardia inh: 2%; Tb PYK inh: 3%

How did Nc1nonc1C(=O)NCCN=Cc1ccccc1O do in these assays?
SARS PLpro yeast: -6%; RE007 growth inh: 7%; LmPK inh: -10%; FBPA Giardia inh: -18%; Tb PYK inh: 1%

Results for CCC(=O)NC(=S)Nc1ccc(NC(=O)c2cccnc2)cc1 ?
SARS PLpro yeast: 1%; RE007 growth inh: -11%; LmPK inh: 1%; FBPA Giardia inh: -1%; Tb PYK inh: 0%

Results for Cc1ccc(NC2=CC(=O)C(=O)c3ccccc32)cc1 ?
SARS PLpro yeast: -54%; RE007 growth inh: inconclusive; LmPK inh: -17%; FBPA Giardia inh: 5.6µM*; Tb PYK inh: 0%

Results for Cc1cccc(NC(=O)c2onc3c2CCCC3)n1 ?
SARS PLpro yeast: -33%; RE007 growth inh: 22µM*; LmPK inh: 13µM*; FBPA Giardia inh: -3%; Tb PYK inh: inconclusive

Results for CCN1/C(=C\C=C\C2=[N+](CC)c3ccccc3C2(C)C)C(C)(C)c2ccccc21 ?
SARS PLpro yeast: -33%; RE007 growth inh: inconclusive; LmPK inh: 10µM*; FBPA Giardia inh: 21%; Tb PYK inh: inconclusive

How did O=C(N/N=C/c1ccccn1)c1cc(-c2cccc3ccccc23)n[nH]1 do in these assays?
SARS PLpro yeast: 3%; RE007 growth inh: 4%; LmPK inh: -2%; FBPA Giardia inh: -4%; Tb PYK inh: -1%

Results for Cc1ccc(C(C)C)c(OCCSc2nc(-c3ccccc3F)nc3cc(=O)[nH]n23)c1 ?
Tb PYK inh: -4%

How did O=S(=O)(NCc1cc(-c2ccccc2Cl)no1)c1ccc(Cl)cc1 do in these assays?
SARS PLpro yeast: -11%; RE007 growth inh: 32µM*; LmPK inh: 2%; FBPA Giardia inh: 1%; Tb PYK inh: inconclusive

What do the screens show for `O=C(c1csnn1)N1CCC2(CC1)CCN(c1ncccn1)CC2`?
FBPA Giardia inh: 1%; Tb PYK inh: 4%

How did Cc1ccc2oc(=O)c3cnn(CC(=O)N(C)c4ccc(F)cc4)c3c2c1 do in these assays?
Tb PYK inh: -3%

How did Cc1ccc(/C=[N+](\[O-])c2ccc(N(C)C)cc2)c2nsnc12 do in these assays?
SARS PLpro yeast: -33%; RE007 growth inh: 4µM*; LmPK inh: -2%; FBPA Giardia inh: inconclusive; Tb PYK inh: -20%

How did COc1ccc2nc(N3CCCCC3)c(C#N)cc2c1 do in these assays?
SARS PLpro yeast: -7%; RE007 growth inh: inconclusive; LmPK inh: -3%; FBPA Giardia inh: 18µM*; Tb PYK inh: -5%

How did CCOC(=O)c1c(N2C(=O)C=CC2=O)sc(C)c1C do in these assays?
SARS PLpro yeast: -39%; RE007 growth inh: 13µM*; LmPK inh: inconclusive; FBPA Giardia inh: -15%; Tb PYK inh: 25µM*

What do the screens show for `O=C(Nc1ccccc1Cl)N1CCC2(CC1)Oc1ccccc1C(=O)N2Cc1ccc(F)cc1`?
Tb PYK inh: -7%
